# Assay results: PubChem BioAssay (NCATS)
# Results filed as inconclusive are left out. A call without a number means that no potency is given here. The source made the active and inactive calls. The call rests on the fitted dose curve; in most records, active means well fitted curve in the direction sought with a large enough effect; inconclusive means small, poorly fitted or top-dose-only effect, or another doubt; inactive means no such curve, though single readings can be large; an effect the other way counts as inactive or inconclusive.
# Columns and labels:
# [1] = qHTS of pediatric cancer cell lines to identify multiple opportunities for drug repurposing: Confirmatory screen for MG 63 (6-TG R) cells (AID 1347119); further: nearly all actives have a fitted effect of over 55% in size
# Method in brief: (§1)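 Cells (500-1,000/well) rested 5 h, then received compounds for 48 h; metabolically active cells were measured by CellTiter-Glo luminescence. Final concentrations spanned up to 46 µM (MIPE, 11-point) or 0.59 nM-46 µM (NPC, 8-point) in primary screens, 11-point in follow-ups.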
# [2] = qHTS of pediatric cancer cell lines to identify multiple opportunities for drug repurposing: Confirmatory screen for Saos-2 cells (AID 1347127); conditions: Saos-2 osteosarcoma cell viability; further: potency means the concentration at half of the fitted maximal effect; nearly all actives have a fitted effect of over 60% in size
# Method in brief: as §1
# [3] = test system: Zika virus NS2B-NS3 protease (linked construct); test: Confirmatory screen NINDS AMC qHTS for Zika virus inhibitors (AID 1347152); conditions: Purified linked NS2B-NS3, AMC substrate fluorescence; further: potency means the concentration at half of the fitted maximal effect; nearly all actives have a fitted effect of over 70% in size
# Method in brief: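 Linked NS2B-NS3 protease, 1 nM, in 10 mM Tris-HCl pH 8.0, 0.01% Tween 20; compounds preincubated 15 min at room temperature. Nle-KRR-AMC 10 microM (Km 18.3 µM); 15-min fluorescence change (340/450 nm) fitted to 4-parameter Hill.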
# [4] = ZIKV-mCherry secondary qHTS for Zika virus inhibitors (AID 1347158); further: top concentration of the series differs between compounds
# Method in brief: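 This orthogonal imaging screen measured ZIKV-mCherry infection of Vero cells exposed to compound, MOI 1, 48-72 h. Percent infection came from segmented nuclei scored mCherry-positive above 3 SD of negative controls.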
# [5] = test system: Zika virus NS2B-NS3 protease (linked); test: 384 well plate NINDS AMC confirmatory qHTS for Zika virus inhibitors (AID 1347163); conditions: Recombinant NS2B-NS3 protease, Ac-VKTGKR-AMC fluorescence; further: potency means the concentration at half of the fitted maximal effect; nearly all actives have a fitted effect of over 50% in size
# Method in brief: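 Enzyme (5, 30 or 60 nM final) first met test compounds for ~15 min. The AMC-tagged peptide Ac-VKTGKR-AMC followed at 30 microM. Fluorescence was then recorded at 25 min and scaled against no-enzyme and no-inhibitor wells.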
# [6] = test system: Zika virus NS2B-NS3 protease (linked construct); test: 384 well plate NINDS Rhodamine confirmatory qHTS for Zika virus inhibitors (AID 1347164); conditions: rhodamine-110 peptide substrate fluorescence;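 further: fluorescence from protease cleavage of Ac-LKRR-rhodamine 110 substrate; potency means the concentration at half of the fitted maximal effect; nearly all actives have a fitted effect of over 65% in size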
# Method in brief: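 Linked NS2B-NS3 protease (final 5, 30 or 60 nM) preincubated ~15 minutes with compounds, then 10 microM Ac-LKRR-Rhodamine 110 added. Fluorescence (485/538 nm) read after 25 minutes at room temperature, normalized to no-enzyme and no-inhibitor controls.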
# [7] = Confirmatory screen GU Rhodamine qHTS for Zika virus inhibitors qHTS (AID 1347157); further: nearly all actives have a fitted effect of over 70% in size
# Method in brief: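 In dose–response format, inhibition of unlinked protease (25 nM) was measured with 1.5 microM bis-peptide Rhodamine110 substrate. Aprotinin served as the intraplate control.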
# [8] = test system: Zika virus NS2B-NS3 protease; test: Primary screen GU AMC qHTS for Zika virus inhibitors (AID 1347154); further: nearly all actives have a fitted effect of over 70% in size
# Method in brief: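 Fluorogenic AMC-substrate cleavage by noncovalent NS2B-NS3 protease complex (25 nM, pH 8.0 Tris buffer with Tween 20) followed for 15 minutes at room temperature (~20% conversion). Percent inhibition from ex340/em450 signal change, fitted by 4-parameter Hill equation.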
structure (smiles),measurement,setting,value
CC(=O)[C@@]1(O)CC[C@H]2[C@@H]3C[C@H](C)C4=CC(=O)C=C[C@]4(C)[C@@]3(F)[C@@H](O)C[C@@]21C,outcome,[1],inactive
COc1cc(C(=O)NCCCCCC(=O)O)cc(OC)c1OC,outcome,[1],inactive
CC(=O)OCC(=O)[C@@]1(O)CC[C@H]2[C@@H]3CCC4=CC(=O)C=C[C@]4(C)[C@@]3(F)[C@@H](O)C[C@@]21C,Potency,[2],11.7 µM (active)
O=C(O)Cn1c(C(=O)Nc2nc(-c3ccccc3Cl)cs2)cc2ccccc21,Potency,[3],21.5 µM (active)
same,outcome,[4],inactive
same,Potency,[5],70.8 µM (active)
same,Potency,[6],28.2 µM (active)
CN1C[C@@H]2C[C@H]1CN2c1cc2c(cc1F)c(=O)c(C(=O)O)cn2C1CC1,Potency,[3],16.7 µM (active)
COc1ccccc1Oc1c(NS(=O)(=O)c2ccc(C(C)(C)C)cc2)nc(-c2ncccn2)nc1OCCO,outcome,[7],inactive
COc1nccnc1NS(=O)(=O)c1ccc(N)cc1,Potency,[8],inactive
CC(=O)SC[C@@H](Cc1ccccc1)C(=O)NCC(=O)OCc1ccccc1,Potency,[8],inactive
CC(C)=CCC/C(C)=C/CO,Potency,[8],inactive
O=c1[nH]c(=O)c2ccccc2o1,Potency,[8],inactive
CC(=O)NS(=O)(=O)c1ccc(N)cc1,Potency,[8],inactive
O=C(O)CCCc1ccccc1,Potency,[8],inactive
CC(=O)Nc1ccc(OCCOCCOc2ccc(NC(C)=O)cc2)cc1,Potency,[8],inactive
Nc1ccncc1N,Potency,[8],inactive
C[n+]1ccccc1/C=N/O,Potency,[8],inactive
O=C(NCN1CCOCC1)c1cnccn1,Potency,[8],inactive
NNC(=O)CP(=O)(c1ccccc1)c1ccccc1,Potency,[8],inactive
C[N+](C)(C)CC[N+]1(C)Cc2c(Cl)c(Cl)c(Cl)c(Cl)c2C1,Potency,[8],inactive
